Screens as filed in PubChem BioAssay.
CYP2C9 inh = blocks human cytochrome P450 2C9; CYP2C9 Supersomes, luciferin-H conversion, luminescence; inhibition, % at 5 µM; 96,000 compounds, 20% hits; AID 777;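 active = blocking of liver enzyme CYP2C9 beyond about 50% at 5 µM, limit read from the data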
CYP2C9 activ = increases human cytochrome P450 2C9 activity. P11712. recombinant CYP2C9, luciferin-H conversion, luminescence; stronger effect = higher value; factor 1 = untreated enzyme, 0 = blocked. activation factor at 5 µM. 96,000 compounds, 1.4% hits;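 active = activation factor of 2 or more for CYP2C9 at a 5 µM dose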;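 also: 0 = sulfaphenazole-blocked wells and 1 = vehicle-only wells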
CYP2C19 activ = cytochrome P450 2C19 (human) activation. 96,000 tested, under 10 active. AID 1025. P33261. activation factor at 5 µM. recombinant CYP2C19, luciferin-H EGE luminescence; stronger effect = higher value; 0 = fully inhibited enzyme, 1 = untreated enzyme;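 active = activation factor of at least 2 at 5 µM in the primary screen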;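 also: 0 = wells with 2.5 mM tranylcypromine and 1 = vehicle-only wells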
Target sequence (P33261 whole entry, looked up): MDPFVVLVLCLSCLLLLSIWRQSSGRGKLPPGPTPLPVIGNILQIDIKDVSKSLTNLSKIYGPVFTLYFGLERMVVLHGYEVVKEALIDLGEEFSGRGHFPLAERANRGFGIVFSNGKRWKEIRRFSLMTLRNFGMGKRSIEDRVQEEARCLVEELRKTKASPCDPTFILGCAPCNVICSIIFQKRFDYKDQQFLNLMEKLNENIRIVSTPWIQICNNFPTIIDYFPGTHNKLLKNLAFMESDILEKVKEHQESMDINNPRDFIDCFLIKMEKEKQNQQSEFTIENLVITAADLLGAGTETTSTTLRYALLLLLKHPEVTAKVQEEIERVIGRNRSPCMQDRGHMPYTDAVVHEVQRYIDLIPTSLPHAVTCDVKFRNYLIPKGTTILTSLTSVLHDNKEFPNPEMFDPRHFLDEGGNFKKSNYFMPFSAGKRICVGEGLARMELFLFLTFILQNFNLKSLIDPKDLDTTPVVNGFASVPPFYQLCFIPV
Measles CPE = protection of cells from measles virus. 140,000 compounds, 1.5% hits. protection (pct of control), % at 4 µM. Measles virus-infected cells, CPE protection, absorbance. AID 841; in the data active = protection mostly above about 24%, no sharp cut-off; inactive = mostly below about 26%
CYP2C19 inh = blocks human cytochrome P450 2C19; P33261; CYP2C19 Supersomes, luciferin-H EGE luminescence, 30 min; inhibition, % at 5 µM; 96,000 compounds, 21% hits;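 active = CYP2C19 inhibition above a set limit at 5 µM in the primary screen, cut at about 50% in these data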;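 also: plate controls were negative control wells for no effect and 2.5 mM tranylcypromine positive control for full effect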
* hit, by the source's call; · = no result given. Compounds with a hit are over-represented: about 22% of the library has one in this group of screens.

SMILES | CYP2C9 inh | CYP2C9 activ | CYP2C19 activ | Measles CPE | CYP2C19 inh
CCOC(=O)N1CCN(C(=O)c2csc3c2CCCCC3)CC1 | 76.5* | 0.2 | 0.4 | 16.5 | 55.1*
O=C(CSc1nc2ccccc2c(=O)n1Cc1ccco1)N1CCCCCC1 | 94.6* | 0.1 | 0.4 | 45.2* | 57.8*
CCN(CC)CCn1c(NCc2ccc(OC)cc2)nc2ccccc21 | -3.3 | 1 | 1.1 | 6.2 | -7.3
Cc1noc(C)c1CSc1nnc2sc3ccccc3n12 | 2.5 | 1 | 0.2 | 9.7 | 77.6*
O=C(CSc1ccccn1)Nc1cccc(NC(=O)CSc2ccccn2)n1 | 55.4* | 0.4 | 0.9 | 2.2 | 12.7
CN(C)c1ccc(C=C2C(=O)OC(C)(C(C)(C)C)OC2=O)cc1 (configuration not stated) | -0.9 | 1 | 1 | 19.2 | -0.6
CN(C)CCCN1C(=O)c2oc3ccc(F)cc3c(=O)c2C1c1cccnc1 (configuration not stated) | -9.6 | 1.1 | 0.9 | 24.5 | 8.4
CCC1(COC(=O)Nc2cccc(Cl)c2)COC1 | 8.4 | 0.9 | 0.5 | 6.1 | 48.4
CCOc1ccc(NCc2nnc(SCC(=O)Nc3nc(-c4ccccc4)cs3)n2-c2ccccc2)cc1 | · | · | · | 19.6 | ·
CSc1ccc(S(=O)(=O)NCCSC(C)(C)C)cc1 | 4.7 | 1 | 0.1 | 12.1 | 85.8*
CCOC(=O)C1=C(C)NC(=O)NC1c1ccc(F)cc1 (configuration not stated) | · | · | · | 12.5 | ·
CCCCNC(=O)c1onc(CSc2ccccc2)c1C(=O)O | 56.9* | 0.4 | 0.8 | 5.6 | 18.8
CCOc1cc(C(=O)OCC(=O)Nc2c(C)cccc2C)ccc1OCC(=O)N1CCOCC1 | · | · | · | 32.8* | ·
O=c1oc2ccccc2c(Nc2ccccc2)c1[N+](=O)[O-] | · | · | · | 5.8 | ·
Cc1ccc(C(=O)N2CCN(C)CC2)cc1S(=O)(=O)N1CCCCC1 | 6.7 | 0.9 | 0.9 | 8.2 | 9.7
COc1ccc(-n2ncc(S(=O)(=O)c3ccccc3)c2-c2ccc(Cl)cc2)cc1 | 72.4* | 0.3 | 0.6 | 2.8 | 40.1
Cc1ccc(SCCNC(=O)c2ccccc2C)cc1 | 89.2* | 0.1 | 0.1 | 5.7 | 90.0*
CC1CCN(C(=O)CCc2ccc(S(=O)(=O)NC(C)(C)C)cc2)CC1 | 62.8* | 0.4 | 0.3 | 12.8 | 74.2*
Cc1nc(COC(=O)c2ccc(S(=O)(=O)N3CCCC3)cc2)cs1 | 90.2* | 0.1 | 0.5 | 3.6 | 48.0
COc1cccc(C(=O)N(Cc2nc(-c3cccc(C)c3)no2)C(C)C)c1OC | 81.8* | 0.2 | 0.3 | 6.2 | 74.4*
COC(=O)c1ccc(Oc2cc(C)nc(NCc3ccccc3)n2)cc1 | 7.1 | 0.9 | 0.9 | 7.7 | 12.8
O=C(c1cc2sccc2n1Cc1ccccc1)N1CCCc2ccccc21 | 94.7* | 0.1 | 0.1 | 16.0 | 88.0*
CCCCCn1c(=O)[nH]c2cc(C(=O)NCCc3ccc(OC)c(OC)c3)ccc2c1=O | 70.4* | 0.3 | 0.4 | 38.3* | 58.9*
CS(=O)(=O)Nc1nnc(SCC(=O)N(c2ccccc2)c2ccccc2)s1 | · | · | · | 18.8 | ·
O=C(Oc1ccc(OC(=O)c2ccco2)c(S(=O)(=O)c2ccc(Cl)cc2)c1)c1ccco1 | · | · | · | 15.2 | ·
SMILES | CYP2C9 inh | CYP2C9 activ | CYP2C19 activ | Measles CPE | CYP2C19 inh
O=C(Nc1ccccc1)OCCOc1ccccc1 | 29.1 | 0.7 | 0.2 | 4.7 | 84.7*
CCOC(=O)c1ccc(CNC(=O)CSc2nnnn2-c2ccc(Cl)cc2)o1 | 7.1 | 0.9 | 0.7 | 42.6* | 33.8
COc1ccc(/C=C\C(=O)CC(O)(c2ccccc2)C(F)(F)F)cc1 (configuration not stated) | 18.6 | 0.8 | 0.6 | 6.7 | 42.0
O=C(Nc1ccc(OC(F)(F)F)cc1)c1n[nH]c(Cn2cncn2)n1 | 22.7 | 0.8 | 0.7 | 4.8 | 32.2
COc1cccc(OC)c1C(=O)N1CCOCC1 | · | · | · | 2.9 | ·
Cc1ccc(-c2noc(C3CCN(S(=O)(=O)c4ccc5c(c4)OCCO5)CC3)n2)o1 | -20.2 | 1.2 | 0.9 | 13.7 | 5.4
O=C(CN(Cc1ccccc1)S(=O)(=O)c1ccc2c(c1)OCCO2)N/N=C/c1ccc(F)cc1 | 36.2 | 0.6 | 0.7 | 15.8 | 30.3
CCc1ccc(CCC(=O)Nc2nnc(CC)s2)o1 | 3.8 | 1 | 0.8 | 6.1 | 15.4
CC1Oc2ccccc2N(CC(=O)NCCc2ccccc2)C1=O (configuration not stated) | 25.5 | 0.7 | 0.1 | 3.1 | 93.6*
CCN1C(=O)/C(=C\N2CCCCCC2)SC1=S | 14.0 | 0.9 | 0.4 | 14.6 | 55.8*
O=C(CC1NCCNC1=O)OCCCc1ccccc1 (configuration not stated) | -13.3 | 1.1 | 0.9 | 13.2 | 13.0
C=CCNS(=O)(=O)c1cccc(C(C)=O)c1 | · | · | · | 13.9 | ·
COc1ccc(NS(=O)(=O)c2ccc(S(=O)(=O)N3CCCC3)cc2)cc1Cl | 97.0* | 0 | 0 | 13.7 | 97.9*
CCOC(=O)c1c(NC(=O)CSc2nnc(-c3ccco3)o2)sc(C)c1C | 48.2 | 0.5 | 0.8 | 3.2 | 20.6
O=C(NCc1cn2ccsc2n1)c1cccs1 | 0.7 | 1 | 1 | 11.2 | -3.7
CS(=O)(=O)N1CCN(c2ccccc2NC(=O)c2ccc(-c3ccc(Br)cc3)o2)CC1 | 70.9* | 0.3 | 0.4 | 3.0 | 56.3*
CCN(C(=O)c1cc2cc(OC)ccc2oc1=O)c1cccc(C)c1 | 51.3* | 0.5 | 0.4 | 4.2 | 56.1*
COc1cccc(-c2nn(C)c3sc(C(=O)NCc4ccc(C)cc4)cc23)c1 | 53.7* | 0.5 | 0.7 | 17.6 | 25.5
O=C(CN(C(=O)Cn1nnc(-c2cccs2)n1)c1ccc2c(c1)OCCO2)NCc1ccccc1 | 95.7* | 0 | 0.4 | 21.8 | 59.5*
COc1ccc2[nH]c(=O)c(CN(Cc3nnnn3Cc3ccco3)C3CCCCC3)cc2c1 | 75.3* | 0.2 | 0.1 | 6.9 | 88.9*
COc1cccc(CNS(=O)(=O)c2cccc(S(=O)(=O)N3CCOCC3)c2)c1 | 36.8 | 0.6 | 0.4 | 16.6 | 57.1*
NS(=O)(=O)c1cnccc1Nc1ccc(Cl)cc1 | · | · | · | 1.8 | ·
Cc1ccc2nc(C)c(C(=O)N/N=C/c3cccs3)n2c1 | · | · | · | 7.1 | ·
CCOC(=O)c1sc2nc(N3CCOCC3)c3c(c2c1N)CCN(C)C3 | 11.7 | 0.9 | 0.9 | 3.7 | 6.6
Cc1ccc(SCc2ccc(C(=O)NCc3ccncc3)cc2)cc1 | 99.2* | 0 | 0.2 | 12.1 | 82.6*
SMILES | CYP2C9 inh | CYP2C9 activ | CYP2C19 activ | Measles CPE | CYP2C19 inh
Cc1noc(C)c1C(=O)Nc1sc2c(c1C(N)=O)CCC2 | 15.6 | 0.8 | 0.9 | 6.0 | 10.2
CC(C)(C)NC(=O)COC(=O)c1cc(F)c(F)cc1Cl | 1.2 | 1 | 0.2 | 8.6 | 76.9*
Cc1ccc(NC(=O)c2scc3c2CCCC3)cc1 | · | · | · | 20.4 | ·
Cc1cc(C)n(-c2nc3c(c(=O)[nH]c(=O)n3C)n2Cc2cccc(Br)c2)n1 | 45.6 | 0.5 | 0.4 | 37.0 | 55.4*
Cc1cccc2cc(CN(Cc3cccs3)C3(c4nnnn4C4CCCC4)CCCC3)c(=O)[nH]c12 | 41.8 | 0.6 | 0.9 | 8.0 | 11.5
Cc1nnc(NC(=O)CSc2nc3c(c(=O)n2C)SC(C)C3)s1 (configuration not stated) | 22.5 | 0.8 | 1 | 14.4 | -3.0
Cc1ccc(S(=O)(=O)N2CCC(=O)N(CCOC(=O)Nc3ccc(C)c(C)c3)CC2)cc1 | · | · | · | 4.2 | ·
